Measurements: the supplement of paper PMC11001985

Compound: C#CCNC(=O)CCSSCCC(=O)NCCc1ccc(C=O)c(C=O)c1
Assay: lysine labeling ratio R10:1 (500 µM / 50 µM probe), SILAC-ABPP in living cells; higher = lower intrinsic lysine reactivity toward the probe, active = 2 or less
Conditions: HeLa; probe concentrations 500 vs 50 µM
Procedure, shortened: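 In PBS at room temperature, living HeLa cells grown with SILAC light or heavy labels were treated with 50 µM or 500 µM of an alkyne-tagged, disulfide-linked lysine probe, with label swaps in both directions. Analysis was by LC-MS/MS on a TIMS-TOF Pro after click to biotin-azide, neutravidin capture and DTT release. For each lysine, R is the median across forward and reverse replicates of the filtered median high-probe/low-probe MS1 peptide ratio, capped at 20.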

Sequence of UniProt P13797 (P13797 whole entry): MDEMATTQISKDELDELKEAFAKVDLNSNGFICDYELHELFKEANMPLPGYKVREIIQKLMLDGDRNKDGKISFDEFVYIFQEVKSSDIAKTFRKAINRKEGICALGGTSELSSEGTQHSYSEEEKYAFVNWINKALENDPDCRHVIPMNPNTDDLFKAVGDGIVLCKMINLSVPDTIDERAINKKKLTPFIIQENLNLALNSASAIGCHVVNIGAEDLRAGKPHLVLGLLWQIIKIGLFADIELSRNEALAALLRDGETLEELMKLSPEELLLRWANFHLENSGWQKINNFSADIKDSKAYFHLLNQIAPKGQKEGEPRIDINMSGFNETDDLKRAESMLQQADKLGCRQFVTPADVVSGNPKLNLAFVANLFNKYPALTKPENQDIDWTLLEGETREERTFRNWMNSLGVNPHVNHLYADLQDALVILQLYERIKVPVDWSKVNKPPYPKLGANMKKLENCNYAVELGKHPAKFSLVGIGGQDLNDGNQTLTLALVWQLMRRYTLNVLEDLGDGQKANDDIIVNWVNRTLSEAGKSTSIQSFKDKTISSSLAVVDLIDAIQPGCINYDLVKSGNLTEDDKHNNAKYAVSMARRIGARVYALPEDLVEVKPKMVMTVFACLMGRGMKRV
Sequence of UniProt P35241 (P35241 whole entry): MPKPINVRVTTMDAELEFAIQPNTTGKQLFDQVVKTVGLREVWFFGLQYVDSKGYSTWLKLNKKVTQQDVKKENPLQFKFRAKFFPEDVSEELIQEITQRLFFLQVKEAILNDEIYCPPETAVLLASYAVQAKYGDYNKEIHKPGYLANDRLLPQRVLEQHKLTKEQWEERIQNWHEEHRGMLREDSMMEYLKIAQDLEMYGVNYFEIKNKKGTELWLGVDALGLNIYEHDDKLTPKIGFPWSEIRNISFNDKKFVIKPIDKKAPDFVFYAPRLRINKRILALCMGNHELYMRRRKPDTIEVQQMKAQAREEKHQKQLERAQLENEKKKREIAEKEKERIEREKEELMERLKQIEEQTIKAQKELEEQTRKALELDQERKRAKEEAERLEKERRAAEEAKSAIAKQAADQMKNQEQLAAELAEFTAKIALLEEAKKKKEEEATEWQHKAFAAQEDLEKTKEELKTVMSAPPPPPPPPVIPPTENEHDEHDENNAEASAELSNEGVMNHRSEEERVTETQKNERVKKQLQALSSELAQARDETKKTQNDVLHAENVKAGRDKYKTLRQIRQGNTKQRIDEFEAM
Sequence of UniProt P42785 (P42785 whole entry): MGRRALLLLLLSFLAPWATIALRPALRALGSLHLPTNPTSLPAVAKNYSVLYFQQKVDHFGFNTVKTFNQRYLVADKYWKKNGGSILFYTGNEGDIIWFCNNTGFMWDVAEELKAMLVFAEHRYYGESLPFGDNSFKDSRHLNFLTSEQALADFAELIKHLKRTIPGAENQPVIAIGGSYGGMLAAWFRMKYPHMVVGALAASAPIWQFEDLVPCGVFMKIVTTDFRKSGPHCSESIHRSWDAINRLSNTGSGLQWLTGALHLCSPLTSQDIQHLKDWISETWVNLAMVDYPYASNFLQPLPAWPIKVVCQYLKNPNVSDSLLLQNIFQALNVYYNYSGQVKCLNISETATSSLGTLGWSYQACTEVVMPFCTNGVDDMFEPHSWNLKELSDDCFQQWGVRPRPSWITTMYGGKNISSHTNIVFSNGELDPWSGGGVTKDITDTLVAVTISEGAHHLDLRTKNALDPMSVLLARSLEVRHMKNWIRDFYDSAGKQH
Sequence of UniProt O94905 (O94905 whole entry): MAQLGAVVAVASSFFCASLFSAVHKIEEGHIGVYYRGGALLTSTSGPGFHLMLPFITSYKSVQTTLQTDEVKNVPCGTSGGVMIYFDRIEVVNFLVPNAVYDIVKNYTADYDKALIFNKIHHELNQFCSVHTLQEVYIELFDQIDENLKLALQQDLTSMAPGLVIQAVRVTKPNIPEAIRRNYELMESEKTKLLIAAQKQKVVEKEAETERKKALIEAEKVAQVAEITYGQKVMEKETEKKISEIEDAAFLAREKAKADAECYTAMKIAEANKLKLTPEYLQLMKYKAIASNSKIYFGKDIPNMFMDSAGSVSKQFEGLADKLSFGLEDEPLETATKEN
Sequence of UniProt P06576 (P06576 whole entry): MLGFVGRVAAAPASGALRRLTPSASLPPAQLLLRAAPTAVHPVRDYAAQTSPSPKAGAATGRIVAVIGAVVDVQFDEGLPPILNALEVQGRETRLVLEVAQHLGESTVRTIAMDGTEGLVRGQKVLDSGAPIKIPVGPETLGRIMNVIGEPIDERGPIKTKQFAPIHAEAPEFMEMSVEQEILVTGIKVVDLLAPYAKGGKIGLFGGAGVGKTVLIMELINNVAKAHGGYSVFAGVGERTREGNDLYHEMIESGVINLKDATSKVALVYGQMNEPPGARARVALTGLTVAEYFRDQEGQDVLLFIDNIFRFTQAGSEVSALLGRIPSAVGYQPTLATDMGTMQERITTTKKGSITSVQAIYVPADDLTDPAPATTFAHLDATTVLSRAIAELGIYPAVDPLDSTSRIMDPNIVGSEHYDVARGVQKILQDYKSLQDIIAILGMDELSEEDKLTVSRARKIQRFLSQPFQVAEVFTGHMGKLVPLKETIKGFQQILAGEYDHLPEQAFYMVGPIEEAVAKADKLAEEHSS
Sequence of UniProt P23229 (P23229 whole entry): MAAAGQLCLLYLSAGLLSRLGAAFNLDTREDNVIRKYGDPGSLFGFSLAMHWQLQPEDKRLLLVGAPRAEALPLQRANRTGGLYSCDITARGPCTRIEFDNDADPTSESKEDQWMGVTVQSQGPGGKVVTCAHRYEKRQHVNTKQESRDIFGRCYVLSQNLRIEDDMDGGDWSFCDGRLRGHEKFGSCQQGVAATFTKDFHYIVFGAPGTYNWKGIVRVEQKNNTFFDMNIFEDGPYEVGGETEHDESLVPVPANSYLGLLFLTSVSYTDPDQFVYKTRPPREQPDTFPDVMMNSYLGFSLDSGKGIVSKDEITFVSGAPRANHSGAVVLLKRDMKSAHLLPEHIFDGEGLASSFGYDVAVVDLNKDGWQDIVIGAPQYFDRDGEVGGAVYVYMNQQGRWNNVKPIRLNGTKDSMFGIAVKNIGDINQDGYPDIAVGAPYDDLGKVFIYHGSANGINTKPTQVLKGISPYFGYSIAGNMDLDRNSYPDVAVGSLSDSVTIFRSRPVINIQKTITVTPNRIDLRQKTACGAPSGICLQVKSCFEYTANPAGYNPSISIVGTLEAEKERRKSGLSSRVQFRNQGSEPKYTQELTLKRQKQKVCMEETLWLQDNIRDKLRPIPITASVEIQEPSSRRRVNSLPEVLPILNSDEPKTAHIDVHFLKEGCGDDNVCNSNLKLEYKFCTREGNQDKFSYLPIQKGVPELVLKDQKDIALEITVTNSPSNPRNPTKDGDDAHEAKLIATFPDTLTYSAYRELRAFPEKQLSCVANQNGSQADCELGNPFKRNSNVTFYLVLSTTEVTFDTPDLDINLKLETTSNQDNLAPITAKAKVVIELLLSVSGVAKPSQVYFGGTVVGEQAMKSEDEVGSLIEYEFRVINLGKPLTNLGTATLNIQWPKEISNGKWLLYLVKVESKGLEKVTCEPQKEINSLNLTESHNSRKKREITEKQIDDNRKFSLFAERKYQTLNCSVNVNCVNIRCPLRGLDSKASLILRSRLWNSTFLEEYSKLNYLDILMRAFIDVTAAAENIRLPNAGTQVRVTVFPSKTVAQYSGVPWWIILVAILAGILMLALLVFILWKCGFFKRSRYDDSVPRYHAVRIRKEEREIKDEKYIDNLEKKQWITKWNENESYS
Sequence of UniProt P11021 (P11021 whole entry): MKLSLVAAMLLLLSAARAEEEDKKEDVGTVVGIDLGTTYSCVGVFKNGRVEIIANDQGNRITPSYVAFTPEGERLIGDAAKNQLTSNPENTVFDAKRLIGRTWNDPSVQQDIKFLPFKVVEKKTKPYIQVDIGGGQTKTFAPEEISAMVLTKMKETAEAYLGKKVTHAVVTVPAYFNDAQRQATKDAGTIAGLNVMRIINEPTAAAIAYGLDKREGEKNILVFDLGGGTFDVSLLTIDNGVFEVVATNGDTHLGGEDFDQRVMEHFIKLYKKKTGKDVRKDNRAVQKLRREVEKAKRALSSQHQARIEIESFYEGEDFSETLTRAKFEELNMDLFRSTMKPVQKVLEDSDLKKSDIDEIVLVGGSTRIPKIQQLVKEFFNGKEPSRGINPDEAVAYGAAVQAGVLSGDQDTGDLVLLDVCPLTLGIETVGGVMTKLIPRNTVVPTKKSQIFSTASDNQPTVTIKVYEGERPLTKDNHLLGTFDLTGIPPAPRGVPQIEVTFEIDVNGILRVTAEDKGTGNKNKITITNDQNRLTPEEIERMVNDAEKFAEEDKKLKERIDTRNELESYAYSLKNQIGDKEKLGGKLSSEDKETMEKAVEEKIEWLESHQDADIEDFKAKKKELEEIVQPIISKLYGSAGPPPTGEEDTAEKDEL
Sequence of UniProt Q9Y639 (Q9Y639 whole entry): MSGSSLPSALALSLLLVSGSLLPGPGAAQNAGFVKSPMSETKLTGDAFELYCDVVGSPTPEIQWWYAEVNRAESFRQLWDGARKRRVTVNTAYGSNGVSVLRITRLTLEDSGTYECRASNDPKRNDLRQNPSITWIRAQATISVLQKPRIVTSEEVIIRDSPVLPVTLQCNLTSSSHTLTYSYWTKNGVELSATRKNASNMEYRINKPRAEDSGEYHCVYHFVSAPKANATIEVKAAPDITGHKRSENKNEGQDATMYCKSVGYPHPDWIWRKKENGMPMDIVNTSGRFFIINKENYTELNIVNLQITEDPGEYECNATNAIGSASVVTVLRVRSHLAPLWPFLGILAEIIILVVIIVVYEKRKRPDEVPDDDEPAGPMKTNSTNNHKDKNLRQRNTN

Target	lysine labeling ratio R10:1
SPTAN1 (lysine site: K241) (UniProt Q13813)	7.04 (inactive)
TFRC (lysine site: K672) (UniProt P02786)	3 (inactive)
FAT4 (lysine site: K2566) (UniProt Q6V0I7)	2.59 (inactive)
ITGA6 (lysine site: K127) (UniProt P23229)	1.74 (active)
PRCP (lysine site: K228) (UniProt P42785)	2.59 (inactive)
RPL28 (lysine site: K84) (UniProt P46779)	2.27 (inactive)
RPS19 (lysine site: K143) (UniProt P39019)	1.75 (active)
LAMB1 (lysine site: K1778) (UniProt P07942)	1.01 (active)
RPL5 (lysine site: K242) (UniProt P46777)	5.69 (inactive)
ERLIN2 (lysine site: K205) (UniProt O94905)	3.71 (inactive)
PLS3 (lysine site: K91) (UniProt P13797)	2.1 (inactive)
HSPA5 (lysine site: K382) (UniProt P11021)	1.18 (active)
RDX (lysine site: K556) (UniProt P35241)	1.52 (active)
RPL4 (lysine site: K294) (UniProt P36578)	3.4 (inactive)
UniProt P62913 (lysine site: K52)	2.77 (inactive)
UniProt P06576 (lysine site: K133)	3.53 (inactive)
NPTN (lysine site: K260) (UniProt Q9Y639)	1 (active)
